Screening results deposited in PubChem by National Center for Advancing Translational Sciences (NCATS).
SW480 rereplic: A quantitative high throughput screen for small molecules that induce DNA re-replication in SW480 colon adenocarcinoma cells; SW480 DNA re-replication, Hoechst DNA content imaging, 48 h; Potency, µM (series often up to 46.1 µM), inactives show at the top dose re-replication activation, usual class: activators; 340,000 tested, 1.8% active; AID 624297, 2012; note: % of control where 0% means no effect; nearly all actives have a fitted effect of over 55% in size
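DNA re-replication was detected as more nuclei of elevated Hoechst intensity after 48 hr exposure to compound (23 nL pinned per well of 250 cells).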
KB-V1 cytotox: qHTS assay for MDR1-selective chemotherapeutics: Primary screen using the drug-selected MDR subline cells KB-V1 | KB-V1 MDR cells viability, CellTiter-Glo, 72 h | Potency, µM (titrated, usually from 46.1 µM), actives largely listed as cytotoxic | 400,000 tested, 3.4% active | AID 1347076, 2019; note: % is set by controls: 0 for no effect and ±100 for the full control effect; nearly all actives have a fitted effect of over 60% in size
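Drug-selected KB-V1 cells, grown in DMEM lacking phenol red with 10% FBS, receive compound titrations; after three days at 37 degrees C, surviving cell ATP is quantified by CellTiter-Glo luminescence and responses normalized and curve-fitted.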
MCF10A rereplic: A quantitative high throughput screen for small molecules that induce DNA re-replication in MCF 10a normal breast cells. MCF 10A DNA re-replication, Hoechst nuclear intensity, 48 h. Potency, µM (top dose mostly 46.1 µM), for the others: at the highest dose activity, positive = re-replication, hits mostly activators. 350,000 tested, 2.9% active. AID 624296, 2012; note: % of control where 0% means no effect; nearly all actives have a fitted effect of over 50% in size
ELG1 repair inh: qHTS screen for small molecules that inhibit ELG1-dependent DNA repair in human embryonic kidney (HEK293T) cells expressing luciferase-tagged ELG1; HEK293T ELG1-luciferase reporter, luminescence, 16 h; DNA damage induced by 5-fluorouridine; Potency, µM (highest dose often 46.1 µM), for the others: at the highest dose activity change, negative = inhibition, actives largely listed as inhibitors; 330,000 tested, 2.3% active; AID 504467, 2011; note: % is set by controls: 0 for no effect and ±100 for the full control effect; nearly all actives have a fitted effect of over 55% in size
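In this reporter screen, reduction of luminescence relative to DMSO vehicle indicated activity. Compounds and 5-fluorouridine were added together to 2,000 cells per well, incubated for 16 hr at 37 °C, then developed with ONE-Glo.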
KB-3-1 tox: qHTS assay for MDR1-selective chemotherapeutics: Primary screen using the parental adenocarcinoma cell KB-3-1 | KB-3-1 viability, CellTiter-Glo ATP luminescence, 72 h | Potency, µM (top dose mostly 46.1 µM), hits mostly cytotoxic | 400,000 tested, 1.4% active | AID 1347075, 2019; note: % is set by controls: 0 for no effect and ±100 for the full control effect; nearly all actives have a fitted effect of over 60% in size
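Screening of KB-3-1 cells (DMEM, 10% FBS, phenol-red free) ran from lowest to highest compound concentration; after 72 h at 37 °C viability was read luminescently and curves fitted.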
Active calls of the source: *; i = inactive; ? = inconclusive; · = not tested or not shown; ! = not confirmed by another sample; [ ] = another dose, or the depositor's remark. Hits are enriched below; roughly 8.2% of the tested compounds scored in any of these assays. Calls come from the whole dose curve; as a rule, active = well fitted curve in the direction sought with a large enough effect; inconclusive = small, poorly fitted or top-dose-only effect, or another doubt; inactive = no such curve, though single readings can be large; an effect the other way counts as inactive or inconclusive. Potency is the fitted concentration of half-maximal effect.

SMILES	SW480 rereplic	KB-V1 cytotox	MCF10A rereplic	ELG1 repair inh	KB-3-1 tox
COc1ccc(Nc2nc(NCCO)nc(N3CCCC3)n2)cc1	-65.1%	i	9.0%	·	i
COc1ccc(CSc2ccc(-c3nc4ccccn4c3NCc3ccccc3)cc2OC)cc1	?	?	23.1µM*	?	?
O=[N+]([O-])c1ccc(OC(F)F)c(/C=N/n2cnnc2)c1	3.26µM*	?	0.1%	-11.8%	?
COc1ccc(Nc2nc(C)nc3c2nnn3Cc2ccccc2)cc1OC	-0.6%	?	12.9%	9.2µM*	i
CCCOc1ccccc1C1CC(=O)Nc2cc3c(cc21)OCCO3 (centres undefined)	?	2.59µM*	?	?	1.3µM*
CC1CCN(C(=S)NCCc2ccccc2)CC1	3.7%	23.1µM*	-3.0%	?	i
CC(C)(C)NC(=O)NC(=O)CN1CCN(C(c2ccccc2)c2ccccc2)CC1	14.6%	20.6µM*	11.4%	?	i
O=C(Nc1ccc(-c2nc3ccccc3[nH]2)cc1)c1ccc(Oc2ccccc2)cc1	·	i	·	·	i
Cc1nc(Nc2ccc(S(=O)(=O)N3CCCCC3C)cc2)c2nnn(Cc3ccccc3)c2n1 (centres undefined)	5.4%	2.31µM*	-32.5%	7.31µM*	16.4µM*
O=C1CC(c2ccc(F)cc2)Cc2nc(NCC3CCCO3)ncc21 (centres undefined)	-8.9%	20.6µM*	0.7%	-4.0%	i
O=C(Nc1ccccc1)Nc1cc([N+](=O)[O-])ccc1F	1.0%	?	12.9%	-14.5%	?
CN(Cc1ccccc1)C1=CC(=[N+]2CCCCC2)CC(C)(C)C1	23.9%	i	?	?	?
COc1cc(O)c(C(=O)CC(=O)c2ccncc2)c(OC)c1	-10.0%	i	-21.6%	·	i
COc1ccccc1NC(=O)Cn1cnc2sc(C(=O)Nc3ccc(OC)c(OC)c3)c(C)c2c1=O	?	?	10.8%	-8.8%	i
Cc1c(/C=N/NC(N)=O)c2ccccn2c1C(=O)c1ccncc1	-6.8%	i	15.8%	?	i
CCC(C)Sc1ccc(-c2nc3ccccn3c2NCc2ccccc2)cc1OC (centres undefined)	-4.0%	?	20.6µM*	?	?
Cn1c(=O)oc2cc(S(=O)(=O)Nc3cccc(C(=O)O)c3)ccc21	-11.4%	i	-1.6%	16.4%	i
Cc1ccc(C(=O)OCn2ncc(Cl)c(Cl)c2=O)cc1	?	?	3.66µM*	7.31µM*	4.61µM*
Cc1ccc(N2CC(C)Cn3c2nc2c3c(=O)n(Cc3cccc(Cl)c3)c(=O)n2C)cc1 (centres undefined)	·	i	·	·	i
Cc1cc(Cn2nc(C(=O)NCc3cccc(C(F)(F)F)c3)cc2-c2ccccc2)on1	-80.4%	i	1.3%	-27.6%	i
CCCN1CN(c2ccccc2)C(=S)N(c2ccccc2)C1	3.66µM*	i	0.0%	0.0%	i
O=C1c2ccc3c4c(ccc(c24)C(=O)N1CCCCO)C(=O)N(CCCCO)C3=O	?	?	?	2.06µM*	3.66µM*
CS(=O)(=O)N(CC(=O)Nc1ccc2c(c1)OCO2)c1ccccc1	3.6%	i	20.6µM*	9.8%	i
Cc1ccc(NC(=O)C2=COCCO2)cc1S(=O)(=O)N1CCOCC1	-1.4%	i	-3.0%	4.8%	i
COCCNc1nc(CSc2ccccc2)nc2sc(C)c(C)c12	-0.4%	10.3µM*	?	?	i
SMILES	SW480 rereplic	KB-V1 cytotox	MCF10A rereplic	ELG1 repair inh	KB-3-1 tox
COc1ccc(-c2nn(-c3ccccc3)cc2C(=O)N(C)CC(=O)Nc2cccc(F)c2)cc1	-1.1%	i	-3.7%	?	i
O=C(O)C1C(C(=O)Nc2ccc(Cl)cc2)C2C=CC1C21CC1 (centres undefined)	-5.3%	20.6µM*	?	-8.5%	i
CCOc1cc(NC(=S)NCC2CCCO2)c(OCC)cc1NC(=O)c1ccccc1F (centres undefined)	-1.9%	?	?	23.1µM*	i
Cc1ccc(S(=O)(=O)Oc2ccccc2/C=N/O)cc1	-0.3%	i	1.0%	2.2%	i
O=c1c2ccc([N+](=O)[O-])cc2ncn1CCOc1ccccc1	-2.3%	?	6.6%	?	?
O=C(Nc1cccc2c1CCCC2)c1ccc(Cl)c([N+](=O)[O-])c1	?	?	?	16.1%	?
Clc1ccccc1Cn1nc(-c2ccccc2)nc1-c1ccccc1	4.0%	14.6µM*	25.3%	9.4%	i
CCN(c1ccccc1)S(=O)(=O)c1ccc(C(=O)Nc2cccc(NC(C)=O)c2)cc1	29.1%	i	5.0%	?	i
O=c1c2ccccc2c(C=NC2CCN(Cc3ccccc3)CC2)c(O)n1Cc1ccc2c(c1)OCO2	·	·	·	6.51µM*	·
Cn1c(SCC(=O)c2ccc3c(c2)NC(=O)CO3)nc2ccccc21	-3.7%	?	-3.1%	-6.0%	i
Cc1ccc(NC(=O)c2cc(-c3ccc(Br)s3)nc3ccccc23)cc1F	·	i	·	·	i
COc1cc(C(=O)NNC(=O)c2nn(C)c(=O)c3ccccc23)cc(OC)c1OC	-1.6%	i	-0.2%	?	i
Cc1cc(NC(=O)CCN2C(=O)C3C4CCC(C4)C3C2=O)c(C)cc1Br (centres undefined)	-2.1%	14.6µM*	4.2%	-25.8%	i
CN1CCC(N(C)C(=O)/C=C/c2cn(-c3ccccc3)nc2-c2cccs2)CC1	3.0%	20.6µM*	?	7.8%	i
CCOc1nc2cnccc2n(CC(=O)Nc2ccc(C)c(C)c2)c1=O	-3.2%	i	11.2%	10.9%	i
Cc1cccc(NC(=O)CNC(=O)COc2ccc(C(=O)c3ccc(F)cc3)cc2)c1C	?	?	14.6µM*	?	6.51µM*
COc1cc2nc(/C=C/c3ccc(N(C)C)cc3)sc2cc1SC	20.6µM*	i	3.26µM*	7.1%	i
COc1ccc(C2=CC(c3ccc(F)cc3)n3nnnc3N2)cc1 (centres undefined)	14.6µM*	i	23.1µM*	3.7%	i
Cc1cccc(Nc2nn3c(=O)c4cc5c(cc4nc3s2)OCO5)c1	·	i	·	·	i
CC1CC(C)C(=NNC(N)=O)C(C(O)CC2CCC(=O)NC2=O)C1 (centres undefined)	-0.9%	?	?	·	11.6µM*
COc1ccc(/C=N/NC(=O)c2sccc2C)c2ccccc12	?	i	11.6µM*	·	i
CS(=O)(=O)c1ncc(Cl)c(C(=O)Nc2ccc(OC(F)F)cc2)n1	1.84µM*	?	5.17µM*	-1.3%	?
CCN(CC)S(=O)(=O)c1ccc(N2CCCC2)c(NC(=O)C2=COCCO2)c1	?	i	-10.4%	9.2%	i
